Rows were chosen to be rich in hits. Some 9.4% of all compounds tested hit in one or more screens of this group.
Pf growth 96h = P. falciparum growth inhibition at 96 hour, primary screen for plastid delayed-death inhibitors; P. falciparum luciferase reporter growth, 96 h; Potency, µM (titrated, usually from 28.7 µM), without a hit: top-dose activity change, negative = inhibition, actives largely listed as inhibitors; 6.9% of 320,000 active; note: % is set by controls: 0 for no effect and ±100 for the full control effect
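P. falciparum expressing integrated firefly luciferase grown in erythrocytes (2% hematocrit, 0.05% parasitemia final) with compounds for 96 hours at 37 C, 5% CO2. Growth inhibition read as loss of luminescence after adding luciferase detection reagent.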
AMA1-RON2 inh = inhibitors of Plasmodium falciparum AMA1-RON2 interaction | AlphaScreen AMA1-biotinylated RON2 peptide binding | Potency, µM (titrated, usually from 58.2 µM), inactives show top-dose activity change, negative = inhibition, most hits filed as inhibitors | 0.2% of 360,000 active;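 note: 0% = vehicle wells and -100% = peptide control; nearly all actives have a fitted effect of over 45% in size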
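AMA1 (3D7) with his tag at 25 nM final met compounds first, then biotinylated RON2 peptide at 25 nM; detection used donor plus acceptor beads, 10 µg/mL apiece, read by AlphaScreen after 30 min at room temperature.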
SARS PLP yeast = inhibitors of SARS-CoV papain-like protease in yeast; S. cerevisiae expressing SARS-CoV PLpro, growth rescue; Potency, µM (top dose mostly 32.9 µM), inactives show at the highest dose activity, positive = growth rescue, most hits filed as activators; 0.19% of 330,000 active; AID 485353; calls by dose curve; note: 0% is about no effect; nearly all actives have a fitted effect of over 55% in size
Pf growth 48h = inhibits P. falciparum growth in the first generation, 48 h; P. falciparum luciferase growth in erythrocytes, 48 h; Potency, µM (doses to about 28.7 µM), without a hit: top-dose activity change, negative = inhibition, actives largely listed as inhibitors; 5.9% of 310,000 active; AID 504832; note: % is set by controls: 0 for no effect and ±100 for the full control effect
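First compound was added to culture medium, then infected red cells at 0.1% parasitemia and 2% hematocrit (final). After incubation at 37 C under 5% CO2, luciferase detection reagent was dispensed and light output recorded.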
The depositor's hits bear a star; [ ] = another dose, or the depositor's remark. Unless noted, calls come from the whole dose curve; as a rule, active = well fitted curve in the direction sought with a large enough effect; inconclusive = small, poorly fitted or top-dose-only effect, or another doubt; inactive = no such curve, though single readings can be large; an effect the other way counts as inactive or inconclusive. Potency is the fitted concentration of half-maximal effect.

Results for O=C(CCCC(=O)N1CCCC1)N1CCCC1 ?
Pf growth 96h: 12%; AMA1-RON2 inh: 16%; SARS PLP yeast: -2%

How did CN(CCC#N)C(=O)c1cc2c(Cl)nc3ccccc3c2s1 do in these assays?
Pf growth 96h: -22%; AMA1-RON2 inh: 4%; SARS PLP yeast: 0%; Pf growth 48h: -4%

Results for CCOC(=O)c1cccc(N2C(=O)C3C(C2=O)C2C=CC3C23CC3)c1 (stereo not drawn) ?
AMA1-RON2 inh: 3%; SARS PLP yeast: -1%; Pf growth 48h: -13%

How did C[C@H](CCC(=O)O)[C@H]1CC[C@@H]2[C@H]3[C@@H](C[C@@H](O)[C@]21C)[C@]1(C)CC[C@H](O)C[C@@H]1C[C@@H]3O do in these assays?
Pf growth 96h: -17%; Pf growth 48h: -13%

Results for CC1CCN(S(=O)(=O)c2ccc3c(c2)CC(C)N3C(=O)C2CCC2)CC1 (stereo not drawn) ?
Pf growth 96h: -17%; AMA1-RON2 inh: -2%; SARS PLP yeast: -7%; Pf growth 48h: -27%

How did Cc1ccccc1OCCNc1cc(N2CCN(CCO)CC2)ccc1[N+](=O)[O-] do in these assays?
Pf growth 96h: 7%; AMA1-RON2 inh: 12%[2.32 µM]; SARS PLP yeast: -4%; Pf growth 48h: inconclusive

What do the screens show for `Cc1cc(N2CCN(C)CC2)nc(=S)[nH]1`?
Pf growth 96h: -4%; AMA1-RON2 inh: 49%; SARS PLP yeast: 0%; Pf growth 48h: -9%

How did NC(=O)c1cc(S(=O)(=O)NCc2cccs2)cs1 do in these assays?
Pf growth 96h: 8.3µM*; AMA1-RON2 inh: 4%; SARS PLP yeast: 0%; Pf growth 48h: 42%

Results for Cc1ccc(-c2nc3ccccc3c(=O)n2-c2cccc(C)n2)cc1 ?
Pf growth 96h: 268%; AMA1-RON2 inh: 14%; SARS PLP yeast: -2%; Pf growth 48h: -9%

How did Cc1ccc(C)c(S(=O)(=O)N2CCN(C(C)C(=O)Nc3ccccc3-c3ccccc3)CC2)c1 (stereo not drawn) do in these assays?
Pf growth 96h: 4.1µM*; AMA1-RON2 inh: -3%; SARS PLP yeast: -13%; Pf growth 48h: 9.3µM*

What do the screens show for `CN1C(=O)C(O)(CC(=O)c2ccccc2O)c2cc(Br)ccc21` (stereo not drawn)?
Pf growth 96h: 1.2µM*; AMA1-RON2 inh: -3%; SARS PLP yeast: -10%; Pf growth 48h: inconclusive

What do the screens show for `OCC1CCCN(c2ncnc3scc(-c4ccccc4)c23)C1` (stereo not drawn)?
Pf growth 96h: inconclusive; AMA1-RON2 inh: 0%; SARS PLP yeast: -2%; Pf growth 48h: inconclusive

Results for CCOc1ccccc1-n1c(SCC(N)=O)nnc1-c1cccnc1 ?
Pf growth 96h: 12µM*; AMA1-RON2 inh: 5%; SARS PLP yeast: 3%; Pf growth 48h: -6%

What do the screens show for `CN(C)Cc1cc(C(C)(C)C)c(O)c(C(C)(C)C)c1`?
Pf growth 96h: 1µM*; AMA1-RON2 inh: -6%; SARS PLP yeast: -10%; Pf growth 48h: 29%

What do the screens show for `O=C(O)COc1ccccc1/C=N/NC(=O)/C(=C\c1ccc2c(c1)OCO2)NC(=O)c1ccccc1`?
Pf growth 96h: -10%; AMA1-RON2 inh: 6%; SARS PLP yeast: 0%; Pf growth 48h: 3%

How did Cc1ccc2c(c1)c1c3n2CCN(CC(O)CNC(C)C)C3CCC1 (stereo not drawn) do in these assays?
Pf growth 96h: 13µM*; AMA1-RON2 inh: -12%; SARS PLP yeast: 1%; Pf growth 48h: inconclusive

Results for O=C(CSc1nc2ccccc2c(=O)[nH]1)N1CCN(c2ccccc2F)CC1 ?
Pf growth 96h: inconclusive; AMA1-RON2 inh: -4%; SARS PLP yeast: -1%; Pf growth 48h: -7%

How did CC(=O)Nc1ccc(CNc2nc3cc(-c4cccc(C(F)(F)F)c4)sc3c(=O)n2C)cc1 do in these assays?
AMA1-RON2 inh: -3%

What do the screens show for `CC(NC(=O)/C=C/c1ccco1)c1nc2ccccc2n1Cc1c(Cl)cccc1Cl` (stereo not drawn)?
Pf growth 96h: inconclusive; AMA1-RON2 inh: 9%[2.32 µM]; SARS PLP yeast: -1%; Pf growth 48h: inconclusive

How did c1ccc(-n2ncc3c(NCc4ccc5c(c4)OCO5)ncnc32)cc1 do in these assays?
Pf growth 96h: inconclusive; AMA1-RON2 inh: -2%; SARS PLP yeast: 4%; Pf growth 48h: -1%

Results for Cc1cc(C)cc(SCc2noc(C(=O)NCCCN3CCOCC3)c2C(=O)NCCCN2CCOCC2)c1 ?
Pf growth 96h: inconclusive; AMA1-RON2 inh: 26%; SARS PLP yeast: 0%; Pf growth 48h: 9.3µM*

What do the screens show for `CCN(CC)C(=O)COc1ccc(/C=C(\C#N)S(=O)(=O)c2ccccc2)cc1OC`?
Pf growth 96h: 9.3µM*; AMA1-RON2 inh: -9%; SARS PLP yeast: 0%; Pf growth 48h: 1%

Results for O=C(Nc1ccc(C(F)(F)F)cc1-c1ccccc1)c1ccccc1 ?
Pf growth 96h: -7%; AMA1-RON2 inh: -11%[11.6 µM]; SARS PLP yeast: inconclusive; Pf growth 48h: -12%

Results for O=C(Nc1ccncc1)Nc1ccc(F)c(Cl)c1 ?
Pf growth 96h: 20%; AMA1-RON2 inh: 12%; SARS PLP yeast: -1%; Pf growth 48h: 3.3µM*

How did N=c1n(Cc2ccccc2)c2ccccc2n1CC(O)COc1ccccc1 (stereo not drawn) do in these assays?
Pf growth 96h: 9.3µM*; AMA1-RON2 inh: -10%; SARS PLP yeast: 22µM*; Pf growth 48h: 15µM*

How did CC1Cc2ccccc2N1C(=O)CNc1cccc(S(=O)(=O)N2CCCC2)c1 (stereo not drawn) do in these assays?
Pf growth 96h: inconclusive; AMA1-RON2 inh: -8%; SARS PLP yeast: 0%; Pf growth 48h: inconclusive

How did CC(=O)c1ccc(OCCCC(=O)Nc2ccc(Cl)c(S(=O)(=O)N3CCOCC3)c2)cc1 do in these assays?
AMA1-RON2 inh: -4%

Results for CCOC(=O)c1ccc(NC(=O)NC2CC3CCC(C2)N3Cc2nnnn2C(C)(C)C)cc1 (stereo not drawn) ?
Pf growth 96h: -13%; AMA1-RON2 inh: 6%; SARS PLP yeast: -2%; Pf growth 48h: 2.1µM*

Results for COc1ccccc1-c1oc2ccccc2c1-c1ccccc1OC ?
AMA1-RON2 inh: 4%; SARS PLP yeast: -6%

How did CCCCCCCCn1c2c(c(=N)c3ccccc31)CCC2 do in these assays?
Pf growth 96h: -45%; AMA1-RON2 inh: 2%; SARS PLP yeast: 0%; Pf growth 48h: 12%

Results for CCCCCCCn1c(=N)n(CC(O)c2ccco2)c2ccccc21 (stereo not drawn) ?
Pf growth 96h: inconclusive; AMA1-RON2 inh: -17%; SARS PLP yeast: 0%; Pf growth 48h: 4.1µM*

What do the screens show for `CC(C)C(C)(C#N)NC(=O)CSc1nc2scc(-c3ccco3)c2c(=O)n1-c1ccccc1` (stereo not drawn)?
Pf growth 96h: inconclusive; AMA1-RON2 inh: -16%; SARS PLP yeast: -2%; Pf growth 48h: 9.3µM*

Results for N#Cc1ccc(C(=O)OCCCc2cc3ccccc3c(=O)o2)cc1 ?
Pf growth 96h: 43%; AMA1-RON2 inh: 3%; SARS PLP yeast: 10%; Pf growth 48h: 47%

What do the screens show for `Cc1ccccc1SCC(=O)NCCCn1ccnc1`?
Pf growth 96h: inconclusive; AMA1-RON2 inh: 12%; SARS PLP yeast: 1%; Pf growth 48h: 5%

High-throughput results (PubChem)
